Among the data in PubChem BioAssay (NCATS) are Potency values, retold here.

Results filed as inconclusive are left out. The source made the active and inactive calls. The call rests on the fitted dose curve; in most records, active means well fitted inhibition curve with a large enough effect; inconclusive means small, poorly fitted or top-dose-only effect; inactive means flat fitted curve, though single readings scatter.

Common to all, as to test: qHTS profiling for inhibitors of Plasmodium falciparum proliferation (AID 504749); further: nearly all actives have a fitted effect of over 60% in size
Details in all cases: P. falciparum in erythrocytes, SYBR Green DNA, 72 h; series mostly up to 28.7 µM
Background: In qHTS, concentration-response curves come from the screen itself.

One test relates to CP192. The method in brief:
(§1)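 Readout was DNA-dye fluorescence from lysed cultures, ex 485/em 535 nm. Parasitized red cells had grown 72 h with compound; data scaled between 0.29 uM artemisinin and DMSO wells and corrected using vehicle-only plates.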

Another test relates to CP194. The method in brief: as §1
The test system of a further test is CP201. A digest of the protocol: as §1
A further test has as its system CP211. The method in brief:
as §1

Another test deals with CP215. A digest of the protocol:
as §1

The test system of a further test is CP217. A digest of the protocol: as §1
Another test relates to CP237. The method in brief: as §1
A further test has as its system CP238. The method in brief:
as §1

In a further test the test system is CP250. The method in brief:
as §1

For a further test, the system named is CP252. A digest of the protocol: as §1
The subject of the next test is CP256. The method in brief:
as §1

The subject of the next test is CP260. The method in brief: as §1
A further test relates to CP262. A digest of the protocol:
as §1

A further test has as its system CP266. A digest of the protocol:
as §1

Another test has as its system CP269. A digest of the protocol: as §1
The subject of another test is CP286. The method in brief: as §1
A further test relates to CP265. A digest of the protocol: as §1
Another test relates to CP268. A digest of the protocol: as §1
For the next test, the system named is CP203. A digest of the protocol: as §1
The next test concerns CP247. The method in brief:
as §1
Potency means the concentration at half of the fitted maximal effect.

As for `CN(C)CCCOc1nn(Cc2ccccc2)c2ccccc12`, the Potency result with CP192, in the test on CP194, in the test on CP201, with CP211, with CP215 and with CP217 was “inactive” each time. Further, the Potency entry in the test with CP238, in the test on CP250, in the test with CP252, in the test on CP256, in the test on CP260 and in the test with CP262 was “inactive” throughout. Further, the Potency entry in the test on CP266, in the test on CP269 and in the test on CP286 was “inactive” in each case. Further, the Potency with CP237 is 3.16 µM (active).
As for `CCN(CC)C(=O)/C(C#N)=C/c1cc(O)c(O)c([N+](=O)[O-])c1`, the Potency entry with CP192, with CP194, in the test with CP201, in the test on CP211, in the test on CP215 and in the test with CP238 was “inactive” throughout. In addition, the Potency entry with CP250, in the test with CP252, with CP256, with CP260, with CP262 and with CP265 was “inactive” each time. The Potency entry in the test with CP266, in the test with CP268 and in the test on CP269 was “inactive” each time.
Consider `CC(C)NC[C@@H](O)COc1cccc2ccccc12`, for which the Potency entry with CP192, with CP201, in the test on CP211, with CP250, with CP262 and in the test on CP266 was “inactive” each time. The Potency entry in the test on CP268 was “inactive”. The Potency in the test on CP203 was 10.7 µM (active); with CP237, 5.01 µM (active); with CP260, 12.6 µM (active); in the test on CP265 it was 10 µM (active).
For the compound `CCN(CCCc1ccccc1)CCCc1ccccc1`, the Potency entry in the test with CP192, in the test with CP201, in the test with CP217, with CP247, in the test on CP250 and with CP252 was “inactive” in each case. The Potency entry with CP256, in the test with CP260, in the test on CP262 and in the test on CP266 was “inactive” throughout.
With `COc1cc2c(cc1OC)C(=O)C(CC1CCN(Cc3ccccc3)CC1)C2` (configuration not stated), the Potency result with CP192, in the test with CP194, in the test with CP201, in the test on CP211, in the test on CP215 and in the test on CP237 was “inactive” each time. In addition, the Potency entry in the test with CP247, with CP252, with CP256, in the test on CP260, in the test on CP262 and in the test on CP266 was “inactive” throughout. Further, the Potency entry in the test on CP268, in the test on CP269 and in the test on CP286 was “inactive” throughout.
Consider `CN1CCN(C(c2ccccc2)c2ccccc2)CC1`, for which the Potency result with CP192, with CP201, in the test on CP211, in the test with CP217, in the test on CP238 and with CP247 was “inactive” throughout. Further, the Potency result in the test with CP250, in the test on CP252, in the test on CP256, in the test with CP260, in the test on CP262 and in the test on CP266 was “inactive” throughout. In addition, the Potency result in the test with CP268 and in the test with CP286 was “inactive” in each case.
As for `NC(CS)C(=O)O` (configuration not stated), the Potency result with CP192, in the test on CP201, with CP211 and in the test with CP262 was “inactive” each time. The Potency in the test on CP260 was 8.91 µM (active).
On to `CCCN1CCCC[C@H]1C(=O)Nc1c(C)cccc1C`, for which the Potency result in the test with CP192, in the test on CP194, in the test with CP201, with CP211, in the test with CP215 and in the test on CP217 was “inactive” each time. The Potency entry with CP238, with CP247, with CP250, in the test on CP252, in the test on CP256 and with CP260 was “inactive” throughout. For the same compound, the Potency result with CP262, in the test on CP266, with CP269 and in the test with CP286 was “inactive” throughout. Moreover, the Potency with CP237 is 6.31 µM (active).
Consider `CCCCCCCCCCCCCCNCCO`, for which the Potency result in the test on CP192, with CP194, in the test with CP201, in the test with CP211, with CP217 and in the test on CP262 was “inactive” throughout. The Potency result in the test with CP266 and with CP269 was “inactive” throughout. For the same compound, the Potency was 4.47 µM (active) in the test on CP237, 10 µM (active) in the test with CP247, 4.47 µM (active) in the test with CP260 and 3.55 µM (active) in the test with CP286.
As for `O=C1OCCN1/N=C/c1ccc([N+](=O)[O-])o1`, the Potency entry in the test on CP192, with CP194, in the test with CP262, in the test on CP266 and in the test on CP269 was “inactive” each time.
Consider `CC(C)COC(=O)c1ccc(N)cc1`, for which the Potency entry in the test with CP192, with CP194, with CP211, in the test on CP215, with CP217 and in the test on CP237 was “inactive” in each case. In addition, the Potency result in the test with CP238, with CP247, in the test on CP250, with CP252, with CP256 and with CP260 was “inactive” in each case. Besides, the Potency result in the test on CP262, in the test with CP265, with CP266, in the test on CP268 and with CP286 was “inactive” throughout.
Consider `CN1CCN(CCCN2c3ccccc3Sc3ccc(S(=O)(=O)N(C)C)cc32)CC1`, for which the Potency entry in the test with CP192, in the test with CP194, in the test on CP201, in the test with CP211, in the test on CP252 and in the test on CP262 was “inactive” throughout. Also, the Potency result in the test on CP266 is “inactive”. Besides, the values for the Potency in the test with CP217, with CP237 and in the test with CP265 were 3.98 µM (active), 3.98 µM (active) and 3.55 µM (active), respectively.
